Eight compounds from PubChem BioAssay (NCI) can be followed below.

About 83,000 compounds went through this panel and 20% of them were active in at least one assay; those are over-represented in the sample as a whole.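 Single-concentration screen, 48 h exposure, 96-well plates. Endpoint: percent growth. Below 10 = active.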 A number with no mark means an inactive call. Activity calls are given as the source filed them.

Holding throughout (experiment): NCI-60 one-dose screen, 48 h (100 = growth as untreated, 0 = no growth, -100 = all killed)
Details in all cases: 10 µM unless noted

Assay [1] deals with NCI-H23 lung.
For assay [2], the system named is NCI-H226 lung.
The test system of assay [3] is HOP-62 NSCLC.
For assay [4], the system named is NCI-H460 lung.
The test system of assay [5] is HOP-92 NSCLC.
Assay [6] has as its system NCI-H522 lung.
The subject of assay [7] is A549/ATCC NSCLC.
In assay [8] the test system is 786-0 renal.
Assay [9] relates to COLO 205 colon.
The test system of assay [10] is DU-145 prostate.
The subject of assay [11] is K-562 leukemia.
In assay [12] the test system is MALME-3M melanoma.
In assay [13] the test system is MDA-MB-231 breast.
In assay [14] the test system is RXF 393 renal.
The subject of assay [15] is SF-268 CNS.
Assay [16] has as its system SF-295 CNS.
Assay [17] deals with SF-539 CNS.
In assay [18] the test system is UACC-257 melanoma.
The test system of assay [19] is M14 melanoma.

On to `O=C(NCN1C(=O)c2cccc3cccc(c23)C1=O)N1CCC(Cc2ccccc2)CC1`, for which the growth is 93.9% in assay [1]; 96.7% in assay [2]; 94% in [3]; 103% in assay [4]; 70% in assay [5]; 77.9% in [6]. In addition, the growth was 89.8% in assay [7]; 102% in [8]; 97.5% in assay [9]; 106% in [10]; 90.2% in [11]; 96.6% in assay [12]. Further, the growth in [13] was 98.2%; in assay [14] it was 107%; in assay [15], 100%; in assay [16], 96.8%; in assay [17], 102%; in assay [18] it was 103%.

Take `CC(=O)OCCCCCCn1c2ccccc2c2c3c(c4c5ccccc5n(C)c4c21)C(=O)N(O)C3=O`: the growth in [1] was 68%; in assay [2] it was 63.7%; in assay [3], 58.7%; in assay [4], 48.1%; in [5], 101%; in assay [6] it was 50.4%. In addition, the growth in assay [7] was 94.5%; in assay [8], 88%; in assay [9], 70.1%; in assay [10], 89.9%; in assay [11], 59.7%; in [12], 115%. Also, the growth in [13] was 64.5%; in assay [14], 100%; in [15], 70.2%; in [16] it was 91.5%; in [17], 94.3%; in assay [19] it was 65.4%.

As to `CN(C)c1ccc(C(=O)c2ccc(N(C)C)c(N)c2)cc1N`, the growth in assay [1] is 40%; in assay [2], 75.6%; in assay [3] it was 53%; in assay [4] it was 13.5%; in assay [5], 91%; in assay [6] it was 49.2%. The growth was 56% in assay [7]; 42.4% in [8]; 21.3% in [9]; 6.99% (active) in [10]; 21.4% in assay [11]; 34.2% in assay [12]. For the same compound, the growth was 55.8% in assay [13]; 43.6% in [15]; 21.9% in assay [16]; 3.19% (active) in [17]; 77.3% in [18]; 13% in assay [19].

In the case of `O=C1c2cccc3cccc(c23)C(=O)N1CC#Cc1ccc2c3c(cccc13)C(=O)N(CCO)C2=O`, the growth in assay [1] was 81%; in assay [2], 91.9%; in assay [3], 84.5%; in assay [4], 95.8%; in assay [5] it was 86.4%; in assay [6], 92%. In addition, the growth is 97.3% in assay [7]; 98.1% in assay [8]; 118% in [9]; 88.6% in [10]; 95.1% in assay [11]; 100% in [12]. Besides, the growth is 66.9% in assay [13]; 85.1% in [14]; 78.9% in assay [15]; 98.7% in assay [16]; 90.8% in assay [17]; 94.2% in assay [18]. Also, in [19], the growth was 84.8%.

Take `Cn1cc(-c2csc(-c3cn(CCCN4CCCCC4)c4ccc(F)cc34)n2)c2cccnc21`: the growth in [1] was 89.2%; in assay [2] it was 91.6%; in assay [3], 99.3%; in assay [4], 96.1%; in assay [5], 49%; in assay [6] it was 103%. Further, the growth in assay [7] is 92.2%; in assay [8], 40.3%; in [9] it was 98.9%; in assay [10], 98%; in assay [11] it was 0.833% (active); in assay [12], -43% (active). Further, the growth in [13] was 64.2%; in assay [14], 64.9%; in assay [15], 89%; in [16], 99.9%; in assay [17], 83.6%; in assay [18] it was 70.6%. In assay [19], the growth is -73.4% (active).

As to `COc1ccc(/C(=C\c2ccc3c(c2)OCO3)C(=O)Nc2nc3ccccc3s2)cc1OC`, the growth in [1] is 95.1%; in assay [2], 86.9%; in [3], 94.2%; in assay [4], 102%; in [5] it was 91.4%; in assay [6], 89.5%. Further, the growth in assay [7] was 91.5%; in [8] it was 83.7%; in assay [9], 110%; in [10], 105%; in [11], 83.9%; in [13], 109%. Besides, the growth in [14] was 88.4%; in assay [15], 83.2%; in [17], 93.8%; in assay [18], 105%; in assay [19], 92.7%.

Consider `c1ccc(CN2C(c3ccccc3)=Nc3ccccc3C2c2c[nH]c3ccccc23)cc1` (stereo unspecified), for which the growth in assay [1] was 27.4%; in assay [2], 59.3%; in [3] it was 47.1%; in assay [4], 43.4%; in assay [5], -2.7% (active); in [6], 51.7%. Moreover, the growth in assay [7] is 65.5%; in assay [8], 46.7%; in assay [9], 18.3%; in assay [10] it was 85.4%; in [11], 4.88% (active); in assay [12], 55.1%. In addition, the growth is 26.7% in assay [13]; 42.9% in assay [14]; 71.2% in assay [15]; 45.6% in [16]; 58.1% in assay [17]; 28.9% in [19].

As for `Nc1c2c(nc3ccc(Cl)cc13)CC(c1ccccc1)CC2=O` (stereo unspecified), the growth in [1] is 58.6%; in assay [2], 85%; in [3] it was 53.9%; in assay [4], 15.2%; in [5] it was 84.6%; in [6], 41.1%. For the same compound, the growth was 56.7% in [7]; 55.1% in assay [8]; 39.3% in [9]; 63.9% in [10]; 18% in [11]; 40.3% in [12]. In addition, the growth in [13] is 66.8%; in [14], 55.8%; in [15], 64.1%; in assay [16] it was 24.5%; in assay [17] it was 38.5%; in [18] it was 64%. Moreover, in assay [19], the growth is 13.9%.
